Ba/F3 V617F tox: loss of viability in JAK2V617F-driven Ba/F3 cells. Ba/F3 EpoR-JAK2V617F viability, ATP luminescence. inhibition, % at 5.6 µM. 220,000 compounds, 1.1% hits. AID 1446;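 active = inhibition above the campaign mean plus 3 SD over all tested compounds, cut at about 24% in these data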;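 note: cytokine-independent growth of Ba/F3 cells driven by EpoR plus mutant JAK2; 0% = DMSO-treated cells and 100% = JAK inhibitor I control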
APP transl inh: APP translation inhibition; SH-SY5Y APP 5'UTR-luciferase reporter, luminescence; inhibition, % at 2 µM; 190,000 compounds, 0.82% hits;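 active = inhibition above a set limit, derived from the sample mean plus 3 SD, cut at about 45% in these data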
IEC-6 cytotox: kills IEC-6 intestinal cells in KLF5 counter-screen; IEC-6 cytotoxicity, luminescence viability; inhibition, % at 5 µM; 290,000 compounds, 0.78% hits; AID 1825;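 note: 0% = plate median of test compound wells and 100% = cytotoxic reference compound wells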
KLF5 inhibitor: kruppel-like factor 5 inhibition; AID 1700; 290,000 compounds, 0.23% hits; DLD-1 KLF5 promoter-luciferase reporter, luminescence; inhibition, % at 5 µM;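 active = inhibition above a per-plate limit of that plate's mean compound inhibition plus 3 SD, cut at about 60% in these data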;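 note: 0% = DMSO wells and 100% = LY294002 at 200 µM; higher means less KLF5 promoter-driven luciferase light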
aSyn 5UTR inh: MLPCN primary screen, SNCA 5' untranslated region | alpha-synuclein 5'UTR reporter, inhibitor activity | inhibition, % (tested at 7.5 µM) | 300,000 compounds, 0.82% hits; in the data active = inhibition above about 60%;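 note: H4 neuroglioblastoma cells stably carrying SNCA 5'UTR luciferase fusion; 0% = DMSO wells and 100% = positive control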
BaF3 tox: parental Ba/F3 viability inhibition as JAK2V617F counter-screen. CellTiter-Glo ATP luminescence. inhibition, % at 5.6 µM. 220,000 compounds, 1.1% hits;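 active = inhibition above a per-campaign cutoff, the mean inhibition of all tested compounds plus 3 SD, cut at about 27% in these data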;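 note: 0% = DMSO wells and 100% = JAK Inhibitor I control wells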
IEC-6 cytotox cf: confirmation of cytotoxic compounds in rat IEC-6 intestinal epithelial cells; shares compounds with IEC-6 cytotox; 1,900 compounds, 63% hits; IEC-6 rat intestinal epithelial viability, luminescence; inhibition, % at 5 µM;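 note: 0% = vehicle and 100% = reference cytotoxic drug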
Starred values were filed as active, the others as inactive; ? = inconclusive; . = no result given. Most compounds without a hit are left out; they make up all but 2.2% or so of the library. Cut-off read from the data, not from the text of the source, unless noted: active = inhibition above about 22%; inactive = the rest.

SMILES	Ba/F3 V617F tox	APP transl inh	IEC-6 cytotox	KLF5 inhibitor	aSyn 5UTR inh	BaF3 tox	IEC-6 cytotox cf
O=S(=O)(c1ccc(Oc2ccc(F)c(Cl)c2)nc1)N1CCOCC1	.	.	.	.	-7.6	.	.
COCc1cc(N2CCCC2)nc(-c2ccccc2)n1	-1.4	0.7	-2.9	-23.4	-6.0	2.2	.
CC(=O)Nc1ccccc1OCC(=O)c1cc(C)n(Cc2cccs2)c1C	62.3*	-17.0	26.2*	-50.9	-150.1	81.7*	14.7
Cc1ccccc1NC(=S)N(CCc1c(C)[nH]c2ccc(F)cc12)Cc1cccnc1	-1.2	10.3	-4.6	-17.9	7.6	8.5	.
O=C(CSc1cccc[n+]1[O-])c1cc(Cl)ccc1Cl	0.8	26.7	27.5*	-21.9	-87.4	8.6	-13.1
CS(=O)(=O)c1ncc(Cl)c(C(=O)Nc2ccc3ccccc3c2)n1	83.3*	96.2*	24.2*	5.2	19.6	52.4*	21.4
O=C1C=C(Nc2ccc(Cl)cc2Cl)CC(c2ccco2)C1 (configuration not stated)	21.2	12.9	53.9*	30.0	17.4	46.8*	48.3*
O=C(O)COc1ccc(/C=C/c2nc3ccc([N+](=O)[O-])cc3s2)cc1	-2.9	.	-2.4	-34.4	3.2	-5.7	.
COc1ccc(OC)c(/C=N/NC(=O)C(=O)N2CCCCCC2)c1	.	.	-0.7	7.6	-0.2	.	.
CC(OC(=O)Cn1[nH]c(=O)c2ccccc2c1=O)C(=O)NC1(C#N)CCCCC1 (configuration not stated)	.	.	.	.	4.0	.	.
O=C(CN1CCc2ccccc2C1)Nc1ccccc1C(F)(F)F	.	.	-8.3	-36.7	5.6	.	.
Cc1cc2nc(C3CCN(Cc4nnnn4Cc4ccccc4)CC3)[nH]c2cc1C	72.3*	39.8	71.8*	22.9	74.2*	68.3*	52.1*
COc1ccc(C(c2c(O)ccc3ccccc23)N2CCOCC2)c(OC)c1 (configuration not stated)	-1.1	-74.0	35.0*	-37.7	-55.4	0.1	-1.4
Cc1ccc(-c2nnnn2-c2ccccc2C(=O)O)cc1	.	.	.	.	-4.8	.	.
N=c1oc2cc(O)ccc2cc1C(=O)Nc1ccc(Cl)cc1	.	.	18.1	-42.2	-125.9	.	.
CCN(CC(=O)NCc1ccc(Cl)cc1)CC(=O)NC1(C#N)CCCC1	.	.	4.2	17.9	-0.4	.	.
COc1cc(NC(=O)c2ccc([N+](=O)[O-])o2)ccc1NC(=O)c1ccco1	.	.	100.1*	-14.8	10.6	.	20.1
CCN1CCCC1CNC(=O)c1[nH]c2ccc(OC)cc2c1C (configuration not stated)	.	.	-0.5	-14.8	3.8	.	.
NC(N)=N/N=C/c1ccc(Br)cc1	10.0	28.5	25.8*	9.6	-8.5	34.4*	55.7*
COc1cccc(-c2cc3nc(-c4ccccc4)cc(=O)n3[nH]2)c1	.	.	78.3*	22.4	-167.0	.	53.4*
O=[N+]([O-])c1ccc(Nc2ccccc2)c2nonc12	.	.	2.3	-24.6	10.7	.	.
CCn1c(=O)c2cc(C(=O)NCCOC)sc2c2ccccc21	.	.	9.6	-13.2	-35.2	.	.
O=C(Nc1cc(=O)[nH]c(=O)[nH]1)c1cc(Cl)ccc1Cl	.	.	45.0*	45.1	-64.9	.	13.6
CCOc1ccc(S(=O)(=O)Nc2cc(SCC(=O)O)c(O)c3ccccc23)cc1	.	.	49.4*	-14.2	48.5	.	1.0
Cc1ccc(C(=O)Cn2c(C(=O)OCCO)cc3ccccc32)cc1	.	.	26.5*	-6.4	30.2	.	9.5
SMILES	Ba/F3 V617F tox	APP transl inh	IEC-6 cytotox	KLF5 inhibitor	aSyn 5UTR inh	BaF3 tox	IEC-6 cytotox cf
CC(=O)N1CCN(C(=O)CSc2nnc(C)n2-c2ccccc2)CC1	.	.	-5.3	-31.6	-2.5	.	.
O=C(Nc1ccc(N2CCN(C(=O)c3ccccc3)CC2)cc1)c1ccc2c(c1)OCO2	71.5*	-1.6	25.8*	58.5	35.8	70.3*	21.8
O=c1c(Cl)c(Cl)cnn1Cc1ccc(F)cc1	6.7	50.7*	26.9*	-22.8	-57.3	-3.4	11.2
COc1cc(OC)nc(-n2ncc(Br)c(Br)c2=O)n1	95.6*	94.1*	55.5*	-20.2	.	87.2*	69.8*
CS(=O)(=O)N1CCc2cc(C(=O)N3CCN(c4ccccc4F)CC3)ccc21	.	.	0.0	-16.2	26.2	.	.
C[C@@H](CN1C(=O)C(=O)NC[C@@H]1C)NC(=O)CC12CC3CC(CC(C3)C1)C2	.	.	2.3	5.5	10.6	.	.
CCOC(=O)Nc1cc(=O)c2ccccc2o1	69.3*	-10.8	44.0*	35.1	-19.2	59.7*	22.9*
O=C1C(=O)N(C/C=C/c2ccccc2)c2ccccc21	.	.	89.4*	5.0	-39.8	.	65.4*
COc1ccccc1CNC(=O)c1ccc2nc(N3CCOCC3)sc2c1	.	.	1.8	-27.7	5.9	.	.
COC(=O)Nc1ccc(S(=O)(=O)N2CCCc3cccc(O)c32)cc1	3.8	0.8	16.5	-6.9	-11.6	12.0	.
Cc1nc(NC(=O)c2ccco2)sc1C(=O)O	.	.	35.2*	-1.5	-18.3	.	27.0*
N#CC(C#N)=C(N)CSc1cccc[n+]1[O-]	-1.9	-16.8	23.8*	-19.5	-27.5	5.6	-3.2
COc1ccc(CNC(=O)c2sccc2-c2ccccc2)cc1OC	.	.	4.6	-16.3	6.2	.	.
Cc1ccc(S(=O)(=O)N2CCOCC2)cc1NC(=O)COc1cccc(Oc2ccccc2)c1	.	.	.	.	0.6	.	.
COc1ccc(NC(=O)c2ccc3c(=O)n(-c4ccc(OC)cc4OC)c(=S)[nH]c3c2)cc1	-2.4	-1.7	-1.4	-24.3	-4.7	1.5	.
COc1ccc(NC(=O)c2cccc([N+](=O)[O-])c2)cc1	4.2	-6.9	3.9	-56.9	-105.0	4.6	.
COc1ccc(N(CC(=O)Nc2ccc(C)cc2C)S(=O)(=O)c2c(C)n[nH]c2C)cc1	.	.	-1.7	-10.0	23.5	.	.
CC(C)CN1CCC(Oc2cccc(C(=O)NCCc3ccccc3)c2)CC1	.	.	2.7	-45.9	-49.5	.	.
COc1ccc(-n2c(C)cc(C3=NNC(=NC4CC4)SC3)c2C)cc1	0.4	-92.6	-5.9	11.1	.	4.7	.
O=[N+]([O-])c1ccc(/C=C/c2ccc3ccccc3n2)cc1	0.9	-165.4	87.6*	-95.1	46.1	8.9	66.8*
Brc1ccccc1C1=Nn2c(nnc2-c2ccccc2)SC1	36.9*	2.5	27.3*	-4.5	?	32.0*	21.5
O=c1[nH]c(/C=C/c2ccccc2Cl)nc2ccccc12	.	.	39.4*	-49.9	-264.5	.	24.3*
COc1cc(NC(=O)c2ccccn2)cc(OC)c1OC	0.5	2.6	3.5	2.4	-8.4	-0.5	.
O=C(NC1CCCC1)C(c1cccnc1)N(C(=O)c1csnn1)c1ccccc1 (configuration not stated)	.	.	6.2	-8.3	-0.8	.	.
O=C(NCCN1CCOCC1)c1cc(Cl)ccc1Cl	.	.	1.5	-22.1	6.3	.	.
Cc1nc2scc(-c3ccccc3)c2c(=O)n1N	-4.2	12.9	0.8	-6.6	1.7	0.1	.
COc1ccccc1C(c1c(N)n(C)c(=O)n(C)c1=O)C(C)[N+](=O)[O-] (configuration not stated)	-3.6	.	-7.5	-1.4	-13.5	3.4	.
